# Screening results: PubChem BioAssay, Broad Institute
# An excerpt weighted towards active compounds, which were near 2.8% of everything screened.
# EBV LMP1 NFkB: reduces LMP1-driven NF-kappaB luciferase signal; actives 0.69% (n = 350,000); LMP1-induced NF-kappaB luciferase reporter cells, luminescence; inhibition, % at 12.5 µM; in the data active = inhibition above about 41%; inconclusive = no clear call, values can overlap the other calls;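 note: 0% = neutral control wells and 100% = reference inhibitor control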
# PAX8 reporter: inhibitors of PAX8 transcriptional activity in RMG-I cells. RMG-I TPO-luciferase reporter, SteadyGlo, 24 h. inhibition, % at 12.6 µM. actives 1.2% (n = 360,000);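 active = mean replicate inhibition at least 60% with every replicate also reaching 60%; inconclusive = only one of the two criteria is met; inactive = mean below 60% and not all replicates reaching 60%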;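 note: luciferase light reporting Pax8 driven TPO promoter activity; plate controls were median of neutral control wells for no effect and mitoxantrone controls for full effect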
# Shn3 3UTR inh: reduces Shn3 3'UTR luciferase signal in osteoblasts | Clone20 osteoblast Shn3 3'UTR firefly luciferase, 24 h | inhibition, % at 12.5 µM | actives 0.52% (n = 360,000);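 active = mean inhibition of at least 75% with every replicate also reaching 75%; inconclusive = mean inhibition at least 75% but some replicate below; inactive = mean inhibition below 75%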;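 note: 0% = median of neutral control wells and 100% = pilot-screen positive control compound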
# HIV Env fusion: blocks HIV Env-driven cell-cell fusion. HeLa-JRFL Env/CEM21 cell fusion, luciferase. inhibition, % at 12.3 µM. actives 1.1% (n = 360,000);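 active = mean replicate inhibition score of at least 50 and every replicate individually at or above 50; inconclusive = only one of the two criteria met; inactive = mean below 50 and not all replicates reaching 50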;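 note: 0% = plate neutral controls and 100% = maraviroc near 300 nM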
# N-glyco inh: N-linked glycosylation inhibition | D54 ERlucT glycosylation luciferase reporter, 24 h; percent of 100 nM tunicamycin response | actives 0.23% (n = 360,000) | reporter increase, % at 12.5 µM;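 active = mean luciferase reporter signal, scaled so untreated is 0 and the glycosylation-blocking control 100, at or above a set limit in every replicate; inconclusive = mean reaches the limit but not every replicate does; inactive = mean below the limit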;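 note: luciferase carries N-glycosylation sites so blocking glycosylation raises the light; 0% = median of neutral control wells and 100% = median of 100 nM tunicamycin wells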
# NSD2 inh: NSD2 (human) methyltransferase inhibition. NSD2 peptide methylation, AlphaScreen, 120 min. inhibition, % at 12.5 µM. actives 0.54% (n = 310,000). AID 743445; in the data active = inhibition above about 50%
# Target sequence (O96028 whole entry, looked up): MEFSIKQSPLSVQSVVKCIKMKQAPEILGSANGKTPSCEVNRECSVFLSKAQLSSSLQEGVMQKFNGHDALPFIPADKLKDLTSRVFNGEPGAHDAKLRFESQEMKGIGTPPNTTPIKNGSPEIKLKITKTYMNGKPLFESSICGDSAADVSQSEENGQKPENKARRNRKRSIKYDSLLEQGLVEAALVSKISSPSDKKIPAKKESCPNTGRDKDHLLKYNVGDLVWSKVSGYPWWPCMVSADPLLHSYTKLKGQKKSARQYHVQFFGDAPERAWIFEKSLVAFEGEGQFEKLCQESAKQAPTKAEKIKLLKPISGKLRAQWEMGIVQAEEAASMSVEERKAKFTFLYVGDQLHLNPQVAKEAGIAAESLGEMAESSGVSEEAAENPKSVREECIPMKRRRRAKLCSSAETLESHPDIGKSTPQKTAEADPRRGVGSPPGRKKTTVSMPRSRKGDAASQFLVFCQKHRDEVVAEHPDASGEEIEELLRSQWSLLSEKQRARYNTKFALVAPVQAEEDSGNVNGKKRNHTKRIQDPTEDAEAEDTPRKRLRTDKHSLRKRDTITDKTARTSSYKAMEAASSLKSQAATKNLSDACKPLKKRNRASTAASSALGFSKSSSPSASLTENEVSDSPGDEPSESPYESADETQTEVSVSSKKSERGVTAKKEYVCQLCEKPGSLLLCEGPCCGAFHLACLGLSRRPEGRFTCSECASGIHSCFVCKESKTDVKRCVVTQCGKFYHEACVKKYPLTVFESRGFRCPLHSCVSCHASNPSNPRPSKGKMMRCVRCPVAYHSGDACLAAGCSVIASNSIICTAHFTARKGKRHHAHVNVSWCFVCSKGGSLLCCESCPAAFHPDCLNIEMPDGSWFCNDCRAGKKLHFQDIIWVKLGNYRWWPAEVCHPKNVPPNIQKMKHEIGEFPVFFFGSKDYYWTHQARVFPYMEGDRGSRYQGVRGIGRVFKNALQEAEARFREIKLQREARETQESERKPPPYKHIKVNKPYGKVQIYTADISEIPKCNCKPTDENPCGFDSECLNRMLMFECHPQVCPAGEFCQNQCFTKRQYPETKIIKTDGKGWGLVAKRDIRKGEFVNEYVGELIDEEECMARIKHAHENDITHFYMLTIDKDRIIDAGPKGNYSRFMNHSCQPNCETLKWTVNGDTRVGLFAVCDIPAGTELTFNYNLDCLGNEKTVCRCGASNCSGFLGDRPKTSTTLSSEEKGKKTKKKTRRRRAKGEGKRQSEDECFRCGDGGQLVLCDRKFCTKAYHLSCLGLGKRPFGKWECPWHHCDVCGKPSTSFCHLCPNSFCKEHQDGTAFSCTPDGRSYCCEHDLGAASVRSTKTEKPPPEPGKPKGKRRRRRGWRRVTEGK
# Active calls of the source: *; i = inactive; ? = inconclusive; . = not tested or not shown; ! = not active in a repeat; [ ] = another dose, or the depositor's remark.
SMILES,EBV LMP1 NFkB,PAX8 reporter,Shn3 3UTR inh,HIV Env fusion,N-glyco inh,NSD2 inh
O=C(/C=C/c1ccc(Br)cc1)NCCCn1ccnc1,-22.9,-26.4,6.9,-16.7,-1.7,0.7
CCC1CCCCN1S(=O)(=O)c1ccc(NC(=O)c2ccncc2)cc1 (stereo not drawn),18.1,12.4,87.9*,62.6*,-1.7,2.4
C[C@@H]1CN(S(=O)(=O)C(C)(C)C)[C@@H](CCO)/C1=C\c1ccccc1,-8.5,-7.6,-1.8,.,-1.7,.
C[C@@H]1CN([C@H](C)CO)S(=O)(=O)c2ccc(C#CC3CCCC3)cc2O[C@H]1CN(C)C(=O)Cc1ccccc1,1.8,66.8*!,30.3,-4.7,0.1,.
Cc1ccc(-c2ccc(C3C(C#N)=C(N)Oc4n[nH]c(C)c43)o2)cc1 (stereo not drawn),6.8,-28.1,-17.5,-300.5,12.5,8.5
COc1ccc(C(C#N)c2ccc(=O)[nH]n2)cc1 (stereo not drawn),52.1*,-1.2,1.1,14.0,2.2,0.7
CN(C)c1ccnc2c[cH-]cc12.[Fe].c1ccc(-[c-]2[c-](-c3ccccc3)[c-](-c3ccccc3)[c-](-c3ccccc3)[c-]2-c2ccccc2)cc1 (stereo not drawn),28.4,8.4,53.8,57.4*,-1.6,.
O=C1C=CC2(O[C@H](c3ccccc3)[C@@H](c3ccccc3)O2)[C@H](Sc2ccccc2O)C1,82.2*,34.7,95.6*,-113.2,-20.0,.
Cc1ccc(S(=O)(=O)N2C[C@@H](O)COC[C@H]3O[C@H](CC(=O)NCCN4CCCCC4)CC[C@@H]32)cc1,.,3.0,.,.,.,.
CN(C)S(=O)(=O)c1cccc(N=C2NN=C(c3ccccc3)CS2)c1,.,72.8*,.,16.2,.,-1.3
C[C@H]1CN([C@@H](C)CO)C(=O)CCCn2nncc2CO[C@@H]1CN(C)C,.,0.3,.,.,.,.
O=C(CCl)N(C/C=C/c1ccccc1)c1ccc2c(c1)OCCO2,-10.1,84.2*,-8.8,-21.6,16.8,0.3
CC(C)CNC(=O)[C@H]1N2C(=O)c3ccccc3C2SC1(C)C (stereo partly drawn),-2.4,-6.7,-11.0,5.3,-0.7,-1.4
COc1ccc(NC(=O)N(C)C[C@H]2OCCCC[C@@H](C)Oc3ccc(NC(=O)Nc4ccc(C(F)(F)F)cc4)cc3C(=O)N([C@@H](C)CO)C[C@@H]2C)cc1,.,77.4*,.,22.7[16.7 µM],.,.
O=C(NCCc1csc(-c2cccnc2)n1)c1cccc2ccccc12,88.9*,12.1,-25.4,30.6,-1.4,.
CCC(COC)Oc1cc(NCc2ccccc2)c2ncn(C(C)C)c2c1 (stereo not drawn),9.4,70.0*,20.7,-33.8,-0.1,.
CC1=NOC(=O)/C1=C\c1ccc(-c2cc(Cl)ccc2Cl)o1,13.8,.,94.4*,.,1.5,8.4
CCC(COC(=O)c1ccccc1)Oc1cc(NCc2ccccc2)c2ncn(C(C)C)c2c1 (stereo not drawn),-8.2,64.1*,-19.0,17.6,6.1,.
CC(C)NC(=O)Nc1ccc2c(c1)CC(=O)N([C@@H](C)CO)C[C@H](C)[C@H](CN(C)S(=O)(=O)c1cccs1)O2,.,-20.0,.,56.5*[16.7 µM],.,.
COc1ccc(CNC(=O)C(c2ccncc2)N(C(=O)Cc2cccs2)c2ccccc2)cc1 (stereo not drawn),-0.2,7.1,-8.3,-0.4,2.5,-2.0
Oc1ccc(N=Nc2ccc3c(c2)OCCO3)c2ncccc12,-6.3,76.3*,95.0*,11.8,-16.6,8.4
CC1CCCC(NC(=O)COC(=O)CCC(=O)c2cccs2)C1C (stereo not drawn),56.8*,-3.8,-7.3,0.3,-0.2,0.4
C[C@@H]1CCCCO[C@@H](CN(C)S(C)(=O)=O)[C@@H](C)CN([C@H](C)CO)C(=O)c2cc(NC(=O)C3CCCCC3)ccc2O1,.,-6.3,.,-3.7[16.7 µM],.,.
COc1ccc(C(=O)N(Cc2ccccc2)Cc2cc3cc4c(cc3[nH]c2=O)OCCO4)cc1,16.8,.,11.4,59.1*,22.6,0.2
COc1ccc(OC)c(NC(=O)COC(=O)COc2ccc(Nc3ccccc3)cc2)c1,69.6*,-2.1,4.8,.,1.7,0.1
SMILES,EBV LMP1 NFkB,PAX8 reporter,Shn3 3UTR inh,HIV Env fusion,N-glyco inh,NSD2 inh
Cc1ccc(NC(=O)C[C@H]2CC[C@H]3[C@@H](COc4ccc(NS(C)(=O)=O)cc4C(=O)N3C)O2)cc1,.,-27.1,.,.,.,.
O=C(Nc1ccc2c(c1)CCC2)C1CCN(c2c3c(nc4ncnn24)CCC3)CC1,11.4,.,74.8,96.4*,-2.4,0.0
CCOC(=O)C1C(=O)OC(C)(C)C1C(CC)C(=O)c1c(C)cc(C)cc1C (stereo not drawn),.,-13.1,.,76.3*,-2.7,-0.9
O=C(Nc1ccc(OCC(F)(F)C(F)F)c(C(F)(F)F)c1)c1ccccc1O,23.3,99.9*,78.5,78.0*,-18.0,-3.3
COc1ccc(CCC(C)NCc2cc(OC)cc(OC)c2)cc1 (stereo not drawn),-3.9,-32.5,0.2,71.1*,0.9,0.6
Cc1noc(C)c1S(=O)(=O)Nc1ccc2c(c1)C(=O)N([C@@H](C)CO)C[C@H](C)[C@@H](CN(C)C(=O)Nc1ccc(C(F)(F)F)cc1)O2,.,.,.,1.3[16.7 µM],.,.
CCC(C)C(=O)Nc1ncc2c(n1)CC(c1cccs1)CC2=O (stereo not drawn),-4.4,.,5.7,-40.4,-1.3,-0.5
C/C=C(\C)C(=O)Nc1cccc(C2=NOC3(C2)C[C@@H](C(N)=O)N(C(=O)c2cc([N+](=O)[O-])cc([N+](=O)[O-])c2C)C3)c1 (stereo partly drawn),6.6,13.0,3.0,-3.2,-0.9,.
CCCNC(=O)C[C@@H]1CC[C@@H]2[C@@H](COc3ccc(NC(=O)Cc4cccs4)cc3C(=O)N2C)O1,.,2.4,.,-8.4[16.7 µM],.,.
C[C@H](NC(=O)N(C)C[C@H]1OCc2ccccc2-c2ccccc2C(=O)N([C@@H](C)CO)C[C@H]1C)c1ccccc1,.,15.6,.,8.4[16.7 µM],.,.
Cc1ccc(C(=O)Nc2ccc3ncccc3c2)cc1,45.2*,21.7,47.7,-19.8,-18.1,2.5
COC(=O)c1[nH]c2c(c1C)C(=O)CC(c1cccc(OC)c1)C2 (stereo not drawn),1.4,81.7*,2.2,-493.3,12.1,-0.8
Cc1cccc(C)c1Nc1nnc(SCC(=O)NC2CCS(=O)(=O)C2)s1 (stereo not drawn),0.7,-1.0,10.9,-2.8,1.3,-1.3
CCCCn1c2c(c(=N)c3c1CCC3)CCC2,8.0,.,69.3,.,0.2,-2.5
COc1ccc(CC(=O)Oc2ccc(C)cc2Br)cc1OC,-13.3,8.6,6.8,61.3*,2.9,10.5
C=C1C(=O)OC2C=C(CO)CCC=C(CO)CC(OC(=O)C(C)C)C12 (stereo not drawn),9.1,-6.0,-22.6,-4.5,-4.5,-0.5
COc1ccc(C(=O)C(CN2CCOCC2)c2ccccc2)cc1 (stereo not drawn),?,.,89.3*,.,-14.1,.
COc1cccc2c1C(=O)c1c(O)c3c(c(O)c1C2=O)CC(O)(C(C)=O)CC3OC1CC(N(C)C)C(O)C(C)O1 (stereo not drawn),93.4*,103.0*,94.3*,57.9*,-11.9,27.6
CC(C)C(=O)Nc1cccc(COc2ccc(CN(Cc3ccccc3)C(=O)OC(C)(C)C)cc2)c1,-6.0,71.7*,47.3,58.2*,-6.1,.
COc1ccc(NC(=O)Nc2ccc3c(c2)CC(=O)N([C@H](C)CO)C[C@@H](C)[C@@H](CN(C)Cc2ccc(Oc4ccccc4)cc2)O3)cc1,.,102.5*,.,27.4[16.7 µM],.,.
CN1CCN(c2ccccc2NC(=O)c2ccc(-c3ccccc3)cc2)CC1,3.4,.,4.8,.,-0.7,2.8
C[C@@H]1CN([C@H](C)CO)C(=O)Cc2cc(NC(=O)Nc3ccc(F)cc3)ccc2O[C@H]1CN(C)Cc1ccc(C(F)(F)F)cc1,.,.,.,15.4[16.7 µM],.,.
CCCNC(=O)N1[C@H](CO)[C@@H]2c3ccccc3N(C(=O)CC)C[C@@H]21,.,-3.6,.,.,.,.
